Key:
Test in all cases: log2 ratio of Biotin-Ahx-Ub-VS probe labelling (fragment/DMSO); higher = less target engagement (more negative = stronger competition), active = hit call of the paper (q ≤ 0.05, log2 ratio ≤ -1)
Conditions in all cases: compound concentration: 200 uM; treatment time: 3 h
USP42 = biological target: T1, USP42 (UniProt Q9H9J4)
T1 sequence (whole entry): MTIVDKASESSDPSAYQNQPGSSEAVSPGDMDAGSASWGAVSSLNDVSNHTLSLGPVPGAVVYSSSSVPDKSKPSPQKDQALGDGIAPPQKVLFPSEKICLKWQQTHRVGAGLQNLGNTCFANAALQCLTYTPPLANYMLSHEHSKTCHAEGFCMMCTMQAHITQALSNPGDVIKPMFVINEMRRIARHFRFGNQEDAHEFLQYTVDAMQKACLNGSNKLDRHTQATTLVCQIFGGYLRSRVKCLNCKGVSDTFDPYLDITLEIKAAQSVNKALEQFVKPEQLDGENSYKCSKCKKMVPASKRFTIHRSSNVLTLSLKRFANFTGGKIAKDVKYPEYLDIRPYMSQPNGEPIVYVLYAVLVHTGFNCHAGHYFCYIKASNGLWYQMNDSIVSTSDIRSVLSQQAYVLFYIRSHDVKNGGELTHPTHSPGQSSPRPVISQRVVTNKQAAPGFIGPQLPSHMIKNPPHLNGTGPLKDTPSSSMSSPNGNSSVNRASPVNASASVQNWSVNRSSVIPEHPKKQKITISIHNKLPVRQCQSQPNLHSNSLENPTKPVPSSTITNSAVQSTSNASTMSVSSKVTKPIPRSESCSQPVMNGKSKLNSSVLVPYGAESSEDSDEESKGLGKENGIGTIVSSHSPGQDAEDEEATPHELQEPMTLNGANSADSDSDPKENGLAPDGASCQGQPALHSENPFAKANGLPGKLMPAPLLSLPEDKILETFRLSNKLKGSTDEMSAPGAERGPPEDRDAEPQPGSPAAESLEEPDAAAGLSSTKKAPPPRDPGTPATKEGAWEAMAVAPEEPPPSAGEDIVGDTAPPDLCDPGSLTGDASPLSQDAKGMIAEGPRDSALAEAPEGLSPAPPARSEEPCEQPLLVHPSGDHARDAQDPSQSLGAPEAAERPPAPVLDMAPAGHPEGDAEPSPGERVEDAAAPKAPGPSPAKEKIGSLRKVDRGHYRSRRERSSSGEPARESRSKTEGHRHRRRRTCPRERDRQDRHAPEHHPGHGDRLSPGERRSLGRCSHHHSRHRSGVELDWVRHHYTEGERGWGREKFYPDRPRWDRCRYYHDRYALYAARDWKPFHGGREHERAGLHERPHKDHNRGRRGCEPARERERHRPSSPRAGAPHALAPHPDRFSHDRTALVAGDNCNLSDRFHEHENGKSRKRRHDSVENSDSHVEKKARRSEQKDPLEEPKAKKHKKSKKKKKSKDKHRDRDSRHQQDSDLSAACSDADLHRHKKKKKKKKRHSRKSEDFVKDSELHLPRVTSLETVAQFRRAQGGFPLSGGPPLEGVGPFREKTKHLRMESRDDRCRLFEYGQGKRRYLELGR
Summary of the method: (§1)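 Lysate from HEK293T cells, 495 µg per sample in Tris/CHAPS/IGEPAL buffer with protease inhibitors, was treated for 3 h in triplicate with fragment at 200 µM or vehicle. Biotin-Ahx-Ub-VS was next added at 0.5 µM final for 1 h. The labelled DUBs were enriched with NeutrAvidin, digested with LysC and trypsin, and run by diaPASEF LC-MS/MS, with values given as average log2 fragment/vehicle ratios by unpaired t-test on global-median-normalised Spectronaut quantities of proteins with ≥2 unique peptides.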

USP46 = USP46 (UniProt P62068)
Sequence of USP46 (P62068 whole entry): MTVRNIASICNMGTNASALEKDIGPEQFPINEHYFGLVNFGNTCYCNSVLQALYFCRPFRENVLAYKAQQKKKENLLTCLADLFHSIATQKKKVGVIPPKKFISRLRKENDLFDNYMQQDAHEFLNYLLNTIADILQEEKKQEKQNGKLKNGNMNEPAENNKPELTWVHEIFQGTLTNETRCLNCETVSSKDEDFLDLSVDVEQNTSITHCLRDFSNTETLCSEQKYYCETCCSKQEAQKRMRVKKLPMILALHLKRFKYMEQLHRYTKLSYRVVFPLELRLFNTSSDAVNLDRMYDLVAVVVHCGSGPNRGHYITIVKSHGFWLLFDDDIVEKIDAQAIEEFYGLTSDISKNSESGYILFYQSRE
Summary of the method: as §1

USP47 = biological target: T2, USP47 (UniProt Q96K76)
T2 sequence (whole entry): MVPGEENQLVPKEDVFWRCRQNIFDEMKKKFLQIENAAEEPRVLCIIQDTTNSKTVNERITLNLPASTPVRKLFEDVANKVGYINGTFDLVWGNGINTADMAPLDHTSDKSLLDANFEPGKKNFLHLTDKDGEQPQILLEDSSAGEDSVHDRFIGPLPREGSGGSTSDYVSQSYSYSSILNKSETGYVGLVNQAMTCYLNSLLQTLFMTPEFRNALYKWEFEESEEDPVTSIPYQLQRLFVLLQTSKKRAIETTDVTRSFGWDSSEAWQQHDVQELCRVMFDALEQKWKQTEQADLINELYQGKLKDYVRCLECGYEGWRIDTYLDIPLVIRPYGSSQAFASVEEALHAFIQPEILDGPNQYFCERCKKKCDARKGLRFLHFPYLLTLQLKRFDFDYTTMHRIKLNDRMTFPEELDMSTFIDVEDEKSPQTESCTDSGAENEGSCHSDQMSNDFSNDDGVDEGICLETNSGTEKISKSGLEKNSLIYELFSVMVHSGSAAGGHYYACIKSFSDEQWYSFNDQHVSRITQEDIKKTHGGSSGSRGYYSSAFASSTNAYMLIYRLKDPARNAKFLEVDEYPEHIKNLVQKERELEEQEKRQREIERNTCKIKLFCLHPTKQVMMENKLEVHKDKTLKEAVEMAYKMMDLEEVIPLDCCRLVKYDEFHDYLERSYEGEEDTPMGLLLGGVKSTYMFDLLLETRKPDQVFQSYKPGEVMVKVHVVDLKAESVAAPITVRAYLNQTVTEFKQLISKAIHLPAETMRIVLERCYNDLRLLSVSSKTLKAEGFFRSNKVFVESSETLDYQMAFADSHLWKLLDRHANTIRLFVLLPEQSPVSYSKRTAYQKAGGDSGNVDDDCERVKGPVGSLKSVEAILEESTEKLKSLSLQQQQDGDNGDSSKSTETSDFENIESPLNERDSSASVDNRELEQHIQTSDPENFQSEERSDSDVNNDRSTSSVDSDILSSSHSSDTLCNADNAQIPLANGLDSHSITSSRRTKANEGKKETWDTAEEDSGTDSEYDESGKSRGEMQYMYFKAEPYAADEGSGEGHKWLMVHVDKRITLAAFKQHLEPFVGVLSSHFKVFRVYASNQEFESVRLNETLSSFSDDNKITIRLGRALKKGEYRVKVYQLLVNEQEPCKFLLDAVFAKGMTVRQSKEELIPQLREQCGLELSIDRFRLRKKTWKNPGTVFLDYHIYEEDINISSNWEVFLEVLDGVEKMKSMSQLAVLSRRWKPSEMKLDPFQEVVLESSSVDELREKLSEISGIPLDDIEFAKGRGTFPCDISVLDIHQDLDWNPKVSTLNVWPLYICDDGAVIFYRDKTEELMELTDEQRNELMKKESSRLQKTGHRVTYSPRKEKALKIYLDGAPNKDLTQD
Summary of the method: as §1

USP48 = biological target: T3, USP48 (UniProt Q86UV5)
T3 sequence (whole entry): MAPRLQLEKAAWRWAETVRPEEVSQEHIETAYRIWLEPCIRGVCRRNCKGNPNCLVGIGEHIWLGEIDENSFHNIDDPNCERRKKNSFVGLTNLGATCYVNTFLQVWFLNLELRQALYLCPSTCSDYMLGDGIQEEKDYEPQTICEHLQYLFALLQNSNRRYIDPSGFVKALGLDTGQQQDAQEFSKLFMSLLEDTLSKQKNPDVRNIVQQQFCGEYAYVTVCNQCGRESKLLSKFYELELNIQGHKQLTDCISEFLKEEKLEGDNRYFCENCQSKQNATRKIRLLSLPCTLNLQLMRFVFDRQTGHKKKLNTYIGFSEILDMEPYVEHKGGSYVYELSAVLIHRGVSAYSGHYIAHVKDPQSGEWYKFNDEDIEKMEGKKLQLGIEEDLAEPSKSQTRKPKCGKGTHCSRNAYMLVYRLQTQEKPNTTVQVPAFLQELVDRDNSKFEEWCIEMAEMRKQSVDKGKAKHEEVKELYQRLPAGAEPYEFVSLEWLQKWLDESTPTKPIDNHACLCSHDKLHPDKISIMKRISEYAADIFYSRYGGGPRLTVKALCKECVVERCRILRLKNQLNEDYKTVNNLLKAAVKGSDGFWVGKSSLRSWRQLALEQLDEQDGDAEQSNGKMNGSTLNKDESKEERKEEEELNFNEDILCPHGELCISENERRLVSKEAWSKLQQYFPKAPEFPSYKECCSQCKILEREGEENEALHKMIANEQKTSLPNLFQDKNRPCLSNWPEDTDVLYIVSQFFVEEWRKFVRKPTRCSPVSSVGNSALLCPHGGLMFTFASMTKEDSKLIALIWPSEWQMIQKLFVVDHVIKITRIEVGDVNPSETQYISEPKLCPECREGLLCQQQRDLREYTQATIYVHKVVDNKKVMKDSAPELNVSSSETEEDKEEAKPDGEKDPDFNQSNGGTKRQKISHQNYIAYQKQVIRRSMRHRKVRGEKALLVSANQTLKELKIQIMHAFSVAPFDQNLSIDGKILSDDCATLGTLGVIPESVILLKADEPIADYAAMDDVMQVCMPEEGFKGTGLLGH
Summary of the method: as §1

USP5 = biological target: T4, USP5 (UniProt P45974)
T4 sequence (whole entry): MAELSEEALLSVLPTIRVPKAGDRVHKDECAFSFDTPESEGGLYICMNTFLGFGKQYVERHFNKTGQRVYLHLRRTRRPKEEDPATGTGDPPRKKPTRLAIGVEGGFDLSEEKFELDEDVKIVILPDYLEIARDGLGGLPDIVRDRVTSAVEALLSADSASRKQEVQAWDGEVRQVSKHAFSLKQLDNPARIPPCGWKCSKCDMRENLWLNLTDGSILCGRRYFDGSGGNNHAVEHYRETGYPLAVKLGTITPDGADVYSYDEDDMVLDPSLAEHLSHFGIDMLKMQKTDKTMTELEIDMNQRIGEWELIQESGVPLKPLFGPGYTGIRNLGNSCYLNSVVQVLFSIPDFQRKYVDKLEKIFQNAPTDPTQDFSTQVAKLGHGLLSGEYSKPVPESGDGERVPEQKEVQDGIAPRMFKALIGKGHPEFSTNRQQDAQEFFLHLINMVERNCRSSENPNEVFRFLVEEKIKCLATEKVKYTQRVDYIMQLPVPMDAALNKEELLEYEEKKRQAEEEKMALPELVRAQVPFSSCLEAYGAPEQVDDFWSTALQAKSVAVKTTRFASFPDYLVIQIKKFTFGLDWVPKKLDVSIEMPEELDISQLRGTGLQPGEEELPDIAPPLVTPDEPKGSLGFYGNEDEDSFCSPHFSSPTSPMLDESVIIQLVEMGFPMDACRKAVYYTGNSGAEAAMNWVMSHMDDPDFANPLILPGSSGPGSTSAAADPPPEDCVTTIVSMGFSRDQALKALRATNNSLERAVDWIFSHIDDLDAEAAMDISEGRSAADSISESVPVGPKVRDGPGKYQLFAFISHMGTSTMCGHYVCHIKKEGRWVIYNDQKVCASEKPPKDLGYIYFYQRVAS
Summary of the method: as §1

USP54 = USP54 (UniProt Q70EL1)
Sequence of USP54 (Q70EL1 whole entry): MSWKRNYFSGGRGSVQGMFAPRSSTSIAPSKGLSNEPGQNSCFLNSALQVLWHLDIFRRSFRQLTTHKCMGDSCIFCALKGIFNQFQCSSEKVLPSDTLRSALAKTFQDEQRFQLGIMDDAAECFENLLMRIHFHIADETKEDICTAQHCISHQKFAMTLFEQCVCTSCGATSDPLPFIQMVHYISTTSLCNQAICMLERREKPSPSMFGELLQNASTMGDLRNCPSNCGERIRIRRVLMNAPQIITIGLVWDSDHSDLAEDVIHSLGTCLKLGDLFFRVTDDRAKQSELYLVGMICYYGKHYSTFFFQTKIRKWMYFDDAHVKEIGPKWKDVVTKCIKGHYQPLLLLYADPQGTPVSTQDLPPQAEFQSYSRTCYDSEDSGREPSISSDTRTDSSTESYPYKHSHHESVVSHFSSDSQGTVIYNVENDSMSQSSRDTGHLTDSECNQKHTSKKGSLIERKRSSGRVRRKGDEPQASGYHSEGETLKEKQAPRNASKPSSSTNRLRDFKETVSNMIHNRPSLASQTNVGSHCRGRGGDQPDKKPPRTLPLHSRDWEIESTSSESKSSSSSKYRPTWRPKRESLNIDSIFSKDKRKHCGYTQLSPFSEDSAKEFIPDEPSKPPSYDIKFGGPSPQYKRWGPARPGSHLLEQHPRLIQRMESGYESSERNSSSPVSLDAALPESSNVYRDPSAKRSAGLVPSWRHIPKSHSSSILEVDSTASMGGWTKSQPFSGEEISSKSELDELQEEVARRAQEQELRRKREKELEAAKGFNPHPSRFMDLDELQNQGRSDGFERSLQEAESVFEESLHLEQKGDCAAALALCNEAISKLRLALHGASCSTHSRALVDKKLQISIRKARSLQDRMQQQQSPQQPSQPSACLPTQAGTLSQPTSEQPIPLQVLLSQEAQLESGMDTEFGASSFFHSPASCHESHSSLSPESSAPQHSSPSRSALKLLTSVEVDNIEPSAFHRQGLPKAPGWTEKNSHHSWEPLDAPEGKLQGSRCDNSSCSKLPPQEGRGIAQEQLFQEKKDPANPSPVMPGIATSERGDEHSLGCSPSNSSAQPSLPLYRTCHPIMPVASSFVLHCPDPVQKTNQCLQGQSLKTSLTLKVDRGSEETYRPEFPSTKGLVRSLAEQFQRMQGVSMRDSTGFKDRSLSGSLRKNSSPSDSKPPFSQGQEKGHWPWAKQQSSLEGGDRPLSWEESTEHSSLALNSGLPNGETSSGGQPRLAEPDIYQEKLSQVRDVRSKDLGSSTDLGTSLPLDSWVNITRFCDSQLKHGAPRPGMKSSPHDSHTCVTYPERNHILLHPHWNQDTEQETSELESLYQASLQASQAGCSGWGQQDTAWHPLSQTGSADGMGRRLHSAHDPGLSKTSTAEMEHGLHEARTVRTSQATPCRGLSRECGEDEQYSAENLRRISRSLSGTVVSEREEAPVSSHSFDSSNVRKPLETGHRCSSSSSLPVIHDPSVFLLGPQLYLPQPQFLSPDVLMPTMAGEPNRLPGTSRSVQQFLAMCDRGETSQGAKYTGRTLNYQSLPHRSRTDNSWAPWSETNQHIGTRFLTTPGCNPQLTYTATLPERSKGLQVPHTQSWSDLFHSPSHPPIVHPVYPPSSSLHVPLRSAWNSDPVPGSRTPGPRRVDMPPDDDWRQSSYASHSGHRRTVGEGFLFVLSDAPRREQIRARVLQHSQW
Summary of the method: as §1

USP7 = USP7 (UniProt Q93009)
Sequence of USP7 (Q93009 whole entry, looked up): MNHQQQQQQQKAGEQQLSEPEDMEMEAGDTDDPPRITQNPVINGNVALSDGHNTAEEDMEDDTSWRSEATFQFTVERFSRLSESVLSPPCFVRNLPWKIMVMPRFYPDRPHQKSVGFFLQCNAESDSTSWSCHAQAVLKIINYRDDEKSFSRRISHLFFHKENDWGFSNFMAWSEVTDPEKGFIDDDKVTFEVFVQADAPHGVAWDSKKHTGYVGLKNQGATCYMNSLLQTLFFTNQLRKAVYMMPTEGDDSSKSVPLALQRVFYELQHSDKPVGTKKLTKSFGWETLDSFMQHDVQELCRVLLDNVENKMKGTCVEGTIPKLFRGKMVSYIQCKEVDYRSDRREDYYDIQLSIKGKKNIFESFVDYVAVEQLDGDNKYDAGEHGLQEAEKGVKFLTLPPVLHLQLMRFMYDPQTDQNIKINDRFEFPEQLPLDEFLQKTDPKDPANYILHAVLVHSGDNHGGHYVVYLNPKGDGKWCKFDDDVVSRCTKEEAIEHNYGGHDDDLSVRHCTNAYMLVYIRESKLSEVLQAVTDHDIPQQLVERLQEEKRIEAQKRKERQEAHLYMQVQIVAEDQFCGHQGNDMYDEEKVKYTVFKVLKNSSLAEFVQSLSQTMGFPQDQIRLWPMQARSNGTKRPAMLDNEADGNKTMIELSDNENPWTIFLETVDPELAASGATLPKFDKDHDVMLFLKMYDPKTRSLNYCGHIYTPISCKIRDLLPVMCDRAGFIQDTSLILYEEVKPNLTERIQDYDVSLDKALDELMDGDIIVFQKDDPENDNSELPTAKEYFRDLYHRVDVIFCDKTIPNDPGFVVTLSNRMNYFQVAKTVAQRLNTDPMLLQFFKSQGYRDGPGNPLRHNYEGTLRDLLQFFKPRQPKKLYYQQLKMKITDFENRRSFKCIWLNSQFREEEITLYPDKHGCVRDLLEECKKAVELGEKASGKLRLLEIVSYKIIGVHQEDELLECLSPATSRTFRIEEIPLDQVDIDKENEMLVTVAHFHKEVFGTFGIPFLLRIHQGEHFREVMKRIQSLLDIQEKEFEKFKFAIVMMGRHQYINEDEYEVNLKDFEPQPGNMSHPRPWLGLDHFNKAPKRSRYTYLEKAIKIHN
Summary of the method: as §1

USP8 = biological target: T5, USP8 (UniProt P40818)
T5 sequence (whole entry): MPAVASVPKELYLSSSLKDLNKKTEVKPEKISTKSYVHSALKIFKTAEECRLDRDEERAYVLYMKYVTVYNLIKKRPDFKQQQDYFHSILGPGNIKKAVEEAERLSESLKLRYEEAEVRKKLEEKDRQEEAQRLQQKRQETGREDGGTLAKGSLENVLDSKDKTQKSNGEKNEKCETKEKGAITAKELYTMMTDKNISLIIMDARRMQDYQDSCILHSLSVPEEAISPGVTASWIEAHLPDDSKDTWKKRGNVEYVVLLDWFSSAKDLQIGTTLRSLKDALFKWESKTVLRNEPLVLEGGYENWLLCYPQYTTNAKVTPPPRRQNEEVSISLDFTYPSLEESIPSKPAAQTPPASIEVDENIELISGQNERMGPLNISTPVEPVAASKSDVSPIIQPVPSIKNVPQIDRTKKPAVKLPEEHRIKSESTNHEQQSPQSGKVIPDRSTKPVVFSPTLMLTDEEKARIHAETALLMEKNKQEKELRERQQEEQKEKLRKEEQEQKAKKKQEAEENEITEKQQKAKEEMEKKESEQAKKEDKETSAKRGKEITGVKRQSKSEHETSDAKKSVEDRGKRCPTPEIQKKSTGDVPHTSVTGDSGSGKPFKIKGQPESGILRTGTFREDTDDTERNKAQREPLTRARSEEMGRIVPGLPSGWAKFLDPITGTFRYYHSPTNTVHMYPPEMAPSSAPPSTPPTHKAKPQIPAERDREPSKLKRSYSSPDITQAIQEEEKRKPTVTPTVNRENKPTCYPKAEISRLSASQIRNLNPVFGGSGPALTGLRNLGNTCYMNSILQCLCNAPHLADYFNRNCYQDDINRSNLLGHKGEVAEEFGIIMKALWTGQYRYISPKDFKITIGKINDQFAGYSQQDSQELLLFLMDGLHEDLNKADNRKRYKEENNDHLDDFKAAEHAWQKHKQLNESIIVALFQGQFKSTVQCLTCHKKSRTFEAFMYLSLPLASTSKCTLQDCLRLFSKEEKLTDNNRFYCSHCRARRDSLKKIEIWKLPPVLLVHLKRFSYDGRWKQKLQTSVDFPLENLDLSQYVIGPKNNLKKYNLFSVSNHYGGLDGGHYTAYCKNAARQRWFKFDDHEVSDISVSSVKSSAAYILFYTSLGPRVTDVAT
Summary of the method: as §1

USP9X = USP9X (UniProt Q93008)
Summary of the method: as §1

UniProt O00487 = biological target: UniProt O00487
Sequence of UniProt O00487 (O00487 whole entry): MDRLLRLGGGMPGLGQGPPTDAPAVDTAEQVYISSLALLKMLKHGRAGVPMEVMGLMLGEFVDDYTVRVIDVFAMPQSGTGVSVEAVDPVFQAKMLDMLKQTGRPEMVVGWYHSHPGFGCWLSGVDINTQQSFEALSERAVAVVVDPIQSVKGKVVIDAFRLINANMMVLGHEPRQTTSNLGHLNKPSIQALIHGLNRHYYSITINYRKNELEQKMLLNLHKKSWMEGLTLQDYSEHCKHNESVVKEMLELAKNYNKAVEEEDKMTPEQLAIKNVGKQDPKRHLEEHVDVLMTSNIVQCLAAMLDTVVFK
Summary of the method: as §1

Measured: log2 ratio of Biotin-Ahx-Ub-VS probe labelling

CNC(=O)C1(NC(=O)CCl)CCCCC1
inactive: USP42 -0.202 | USP46 0.0346 | USP47 0.28 | USP48 -0.00183 | USP5 0.148 | USP54 0.521 | USP7 -0.0838 | USP8 -0.173 | USP9X -0.228 | UniProt O00487 0.0455

O=C(CCl)NC(Cn1ccccc1=O)c1ccccc1 (stereo not given)
inactive: USP42 -0.346 | USP46 0.258 | USP47 -0.4 | USP48 0.0761 | USP5 0.132 | USP54 0.317 | USP7 -0.205 | USP8 -0.0535 | USP9X -0.00544 | UniProt O00487 0.0216

Cc1n[nH]c(=O)c2c(NC(=O)CCl)oc(C)c12
inactive: USP42 0.339 | USP46 -0.0434 | USP47 0.166 | USP48 -0.0393 | USP5 -0.00864 | USP54 -0.153 | USP7 -0.0198 | USP8 -0.29 | USP9X -0.056 | UniProt O00487 -0.0655

Reference: the supplement of paper PMC11732987, “Enantioselective OTUD7B fragment discovery through chemoproteomics screening and high-throughput optimisation” (Communications Chemistry, 2025)
